Results as given in publication PMC3218832.

Molecular target: RELA (p65) subunit of heterodimer;p52 subunit (Homo sapiens;Homo sapiens, UniProt Q04206;Q00653 1-307;4-332)
Test: protein binding microarray; high values mean tight binding
Conditions: dsDNA, one strand shown

Sequence	binding signal
CAATGGTTCCT	-0.883 z-score
AAATACACCCC	0.204 z-score
CAAAATGCCCT	-0.15 z-score
AAAGGATCCCT	-0.469 z-score
CGAAGCATCCT	-1.09 z-score
GGGTGTTCCCC	2.7 z-score
AGGATCTCCCC	1.04 z-score
GAGAATTCCCT	1.6 z-score
GAAATAGTCCC	0.964 z-score
CGAGTGACCCT	-0.906 z-score
CGAAAGGCCCT	-0.217 z-score
CGATGTCTCCT	-0.849 z-score
AGATTTATCCC	-0.11 z-score
CGGAGTATCCC	-0.0559 z-score
GGAAGAACCCC	1.03 z-score
GGGGTGTTCCT	0.487 z-score
AGGAGTGTCCC	0.372 z-score
AGGGAGTTCCT	0.798 z-score
CAGGTACCCCT	0.796 z-score

Sequence	binding signal
GGAGGAGTCCC	0.831 z-score
GAATAACTCCT	-0.946 z-score
CGGTTTACCCC	1.01 z-score
CAATTCGTCCC	0.123 z-score
GGATAGTCCCT	1.43 z-score
CGGTAAACCCT	0.0419 z-score
GAGGAAATCCT	-0.425 z-score
CAGTGACCCCT	-0.373 z-score
CAGTGCATCCT	-0.986 z-score
CAGGGGTTCCT	0.55 z-score
CGGAAGCTCCT	-1.08 z-score
GAAAACATCCC	-0.0683 z-score
AGATAGATCCT	-1.23 z-score
AGATGGTCCCC	0.172 z-score
GAAAATATCCT	-0.608 z-score
CAAGTAATCCC	-0.426 z-score
GGAAGTTTCCC	1.22 z-score
GAGGAGGCCCT	-0.973 z-score
GAGAACTTCCT	-0.731 z-score

Molecular target: RELB subunit;p50 subunit (Homo sapiens;Homo sapiens, UniProt Q01201;P19838 120-401;7-356)
Test: as above
Conditions: dsDNA, one strand shown

Sequence	binding signal
CAATGGTTCCT	-0.727 z-score
AAATACACCCC	0.209 z-score
CAAAATGCCCT	-0.464 z-score
AAAGGATCCCT	-0.388 z-score
CGAAGCATCCT	-1.1 z-score
GGGTGTTCCCC	2.21 z-score
AGGATCTCCCC	1.22 z-score
GAGAATTCCCT	1.65 z-score
GAAATAGTCCC	1.38 z-score
CGAGTGACCCT	-0.855 z-score
CGAAAGGCCCT	-0.417 z-score
CGATGTCTCCT	-1.04 z-score
AGATTTATCCC	-0.291 z-score
CGGAGTATCCC	-0.605 z-score
GGAAGAACCCC	0.343 z-score
GGGGTGTTCCT	0.00295 z-score
AGGAGTGTCCC	0.333 z-score
AGGGAGTTCCT	0.721 z-score
CAGGTACCCCT	0.548 z-score

Sequence	binding signal
GGAGGAGTCCC	0.725 z-score
GAATAACTCCT	-0.919 z-score
CGGTTTACCCC	0.667 z-score
CAATTCGTCCC	0.362 z-score
GGATAGTCCCT	0.994 z-score
CGGTAAACCCT	-0.151 z-score
GAGGAAATCCT	-0.858 z-score
CAGTGACCCCT	-0.303 z-score
CAGTGCATCCT	-1.19 z-score
CAGGGGTTCCT	-0.0145 z-score
CGGAAGCTCCT	-1.17 z-score
GAAAACATCCC	-0.24 z-score
AGATAGATCCT	-1.03 z-score
AGATGGTCCCC	0.435 z-score
GAAAATATCCT	-1.05 z-score
CAAGTAATCCC	-0.117 z-score
GGAAGTTTCCC	0.959 z-score
GAGGAGGCCCT	-0.68 z-score
GAGAACTTCCT	-0.944 z-score

Molecular target: T1, RELB subunit;p52 subunit (Homo sapiens;Homo sapiens, UniProt Q01201;Q00653 120-401;4-332)
T1 sequence 1: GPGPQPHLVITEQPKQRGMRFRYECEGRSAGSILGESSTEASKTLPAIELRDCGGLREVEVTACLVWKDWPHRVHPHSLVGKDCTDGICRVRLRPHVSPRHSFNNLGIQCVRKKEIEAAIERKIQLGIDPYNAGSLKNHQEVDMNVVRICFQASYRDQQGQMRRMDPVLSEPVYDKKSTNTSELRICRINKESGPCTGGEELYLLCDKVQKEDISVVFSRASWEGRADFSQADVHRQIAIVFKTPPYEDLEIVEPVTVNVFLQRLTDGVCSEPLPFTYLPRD
T1 sequence 2: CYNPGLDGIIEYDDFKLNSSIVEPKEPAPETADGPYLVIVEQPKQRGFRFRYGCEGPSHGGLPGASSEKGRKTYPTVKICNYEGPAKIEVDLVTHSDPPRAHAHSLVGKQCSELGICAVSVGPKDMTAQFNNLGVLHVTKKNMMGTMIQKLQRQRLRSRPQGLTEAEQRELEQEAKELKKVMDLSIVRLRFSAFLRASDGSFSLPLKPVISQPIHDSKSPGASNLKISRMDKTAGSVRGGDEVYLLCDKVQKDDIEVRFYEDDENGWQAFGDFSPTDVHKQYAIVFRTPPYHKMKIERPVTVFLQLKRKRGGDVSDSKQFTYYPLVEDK
Test: as above
Conditions: dsDNA, one strand shown

Sequence	binding signal
CAATGGTTCCT	-0.56 z-score
AAATACACCCC	0.566 z-score
CAAAATGCCCT	-0.38 z-score
AAAGGATCCCT	-0.424 z-score
CGAAGCATCCT	-1.02 z-score
GGGTGTTCCCC	2.06 z-score
AGGATCTCCCC	0.999 z-score
GAGAATTCCCT	1.74 z-score
GAAATAGTCCC	0.953 z-score
CGAGTGACCCT	-0.722 z-score
CGAAAGGCCCT	-0.6 z-score
CGATGTCTCCT	-0.858 z-score
AGATTTATCCC	-0.135 z-score
CGGAGTATCCC	-0.711 z-score
GGAAGAACCCC	0.678 z-score
GGGGTGTTCCT	0.472 z-score
AGGAGTGTCCC	0.321 z-score
AGGGAGTTCCT	0.659 z-score
CAGGTACCCCT	1.06 z-score

Sequence	binding signal
GGAGGAGTCCC	0.409 z-score
GAATAACTCCT	-0.853 z-score
CGGTTTACCCC	1.16 z-score
CAATTCGTCCC	0.547 z-score
GGATAGTCCCT	1.65 z-score
CGGTAAACCCT	-0.0534 z-score
GAGGAAATCCT	-0.718 z-score
CAGTGACCCCT	-0.116 z-score
CAGTGCATCCT	-1.04 z-score
CAGGGGTTCCT	0.388 z-score
CGGAAGCTCCT	-1.2 z-score
GAAAACATCCC	-0.321 z-score
AGATAGATCCT	-0.915 z-score
AGATGGTCCCC	0.355 z-score
GAAAATATCCT	-0.797 z-score
CAAGTAATCCC	-0.123 z-score
GGAAGTTTCCC	1.03 z-score
GAGGAGGCCCT	-0.644 z-score
GAGAACTTCCT	-0.781 z-score

Molecular target: C-Rel subunit;p50 subunit (Homo sapiens;Homo sapiens, UniProt Q04864;P19838 1-285;7-356)
Test: as above
Conditions: dsDNA, one strand shown

Sequence	binding signal
CAATGGTTCCT	-0.994 z-score
AAATACACCCC	0.342 z-score
CAAAATGCCCT	-0.13 z-score
AAAGGATCCCT	-0.748 z-score
CGAAGCATCCT	-1.65 z-score
GGGTGTTCCCC	1.68 z-score
AGGATCTCCCC	0.853 z-score
GAGAATTCCCT	1.43 z-score
GAAATAGTCCC	0.838 z-score
CGAGTGACCCT	-1.34 z-score
CGAAAGGCCCT	-0.822 z-score
CGATGTCTCCT	-1.52 z-score
AGATTTATCCC	0.062 z-score
CGGAGTATCCC	-0.0452 z-score
GGAAGAACCCC	0.685 z-score
GGGGTGTTCCT	0.537 z-score
AGGAGTGTCCC	0.586 z-score
AGGGAGTTCCT	0.315 z-score
CAGGTACCCCT	0.193 z-score

Sequence	binding signal
GGAGGAGTCCC	0.717 z-score
GAATAACTCCT	-0.82 z-score
CGGTTTACCCC	1.04 z-score
CAATTCGTCCC	0.479 z-score
GGATAGTCCCT	1.15 z-score
CGGTAAACCCT	-0.122 z-score
GAGGAAATCCT	-0.315 z-score
CAGTGACCCCT	-0.672 z-score
CAGTGCATCCT	-1.59 z-score
CAGGGGTTCCT	-0.324 z-score
CGGAAGCTCCT	-1.46 z-score
GAAAACATCCC	-0.174 z-score
AGATAGATCCT	-1.64 z-score
AGATGGTCCCC	0.292 z-score
GAAAATATCCT	-0.995 z-score
CAAGTAATCCC	0.0809 z-score
GGAAGTTTCCC	1.36 z-score
GAGGAGGCCCT	-1.36 z-score
GAGAACTTCCT	-0.692 z-score
